Source: PubChem (National Center for Advancing Translational Sciences (NCATS))
The list is not random: actives were taken first. Their share in the collection is about 6.5%.
HepG2 viability: qHTS for Inhibitors of TGF-b: Cytotox Counterscreen | HepG2 CAGA-GFP viability, ATP luminescence, 18 h | Potency, µM (series often up to 46.1 µM), for the others: at the highest dose activity change, negative = cytotoxicity, usual class: cytotoxic | 0.76% of 410,000 active | AID 588856, 2011; note: potency is the fitted concentration of half-maximal effect
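CellTiter-Glo luminescence gave cytotoxicity after 18 hours at 37 degrees C. The cells were HepG2 CAGA-GFP in 1% FBS DMEM, stimulated with 500 pg/mL TGF-beta after compound addition. %Activity was normalised to no-cell wells (complete cell-killing) and DMSO (no toxicity), and curves were fitted and classified.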
HT1080 IDH1KD tx: qHTS for induction of synthetic lethality in tumor cells producing 2HG: qHTS for the HT-1080-IDH1KD cell line | HT-1080 IDH1 knockdown viability, ATP luminescence, 48 h | Potency, µM (series often up to 46.1 µM), for inactives: at the top dose activity, negative = toxicity, hits mostly cytotoxic | 2% of 360,000 active | AID 686971, 2013;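 note: potency is the fitted concentration of half-maximal effect; 0% = DMSO wells and -100% = cell-free medium wells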
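After a 2 h attachment period, IDH1KD HT-1080 cells took pin-transferred compound for 48 h at 37 °C; ATP-based luminescence after 10 min room-temperature reagent incubation reported viability.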
Giardia kill: Small Molecules that selectively kill Giardia lamblia: qHTS | Giardia lamblia trophozoite viability | activity change, % at 7.66 µM, hits read low | 0.15% of 340,000 active; in the data active = activity change below about -80%; inconclusive = between about -30% and that limit;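 note: parasites exposed to compound for two days anaerobically before the ATP read; % is set by controls: 0 for no effect and ±100 for the full control effect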
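Giardia lamblia trophozoites (100 cells/well) were incubated with compounds for 48 h at 37 deg C under anaerobic conditions. Viability was read as ATP content by one-step luminescence after 15-30 min at room temperature.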
HT1080NT lethal: qHTS for induction of synthetic lethality in tumor cells producing 2HG: qHTS for the HT-1080-NT fibrosarcoma cell line. Potency, µM (series often up to 46.1 µM), for inactives: at the highest dose activity, negative = less viability, hits mostly cytotoxic. HT-1080-NT fibrosarcoma viability, CellTiter-Glo ATP luminescence, 48 h. 1.6% of 360,000 active. AID 686970, 2013;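 note: NT is the 2HG producing partner of a matched IDH1 knockdown line; potency is the fitted concentration of half-maximal effect; 0% = DMSO-treated cells and -100% = media-only wells without cells; nearly all actives have a fitted effect of over 55% in size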
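Compounds were tested in concentration-response format on HT-1080-NT cells for 48 hours at 37 degrees C. Cell viability came from CellTiter-Glo luminescence; curves were classified by r2, response magnitude and activity.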
IL1B secr inh: qHTS for Inhibitors of Inflammasome Signaling: IL-1-beta AlphaLISA Primary Screen. 4.7% of 360,000 active. THP-1 LPS/ATP IL-1B secretion, AlphaLISA, 16 h; active compounds read low. activity change, % at 57.5 µM. AID 743279, 2014; in the data active = activity change below about -50%; inconclusive = mostly about -30% to -49%; note: % is set by controls: 0 for no effect and ±100 for the full control effect
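Secreted IL-1B measured by AlphaLISA bead assay after 16 h compound exposure of THP-1 cells; compounds (final up to 57.5 uM) added 1 h before LPS (250 ng/mL) and ATP (1.25 mM) stimulation; lower signal means less secretion.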
TGFb SMAD3 inh: qHTS for Inhibitors of TGF-b | 1.2% of 410,000 active | HepG2 CAGA-GFP TGF-b/SMAD3 reporter, GFP fluorescence, 18 h; TGF-beta stimulated, 500 pg/mL final | Potency, µM (doses to about 46.1 µM), without a hit: at the top dose activity, negative = inhibition, most hits filed as inhibitors; note: potency is the fitted concentration of half-maximal effect; % is set by controls: 0 for no effect and ±100 for the full control effect; nearly all actives have a fitted effect of over 65% in size
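TGF-beta reporter screen: HEPG2 CAGA-GFP, 1% FBS, 500 pg/mL TGF-beta final, 18 h; per-cell GFP summed per well; curves fitted and categorized by class.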
Numbers without * were called inactive. Unless noted, calls come from the whole dose curve; as a rule, active = well fitted curve in the direction sought with a large enough effect; inconclusive = small, poorly fitted or top-dose-only effect, or another doubt; inactive = no such curve, though single readings can be large; an effect the other way counts as inactive or inconclusive.

Results for CN(C)c1ccc(/C=C/c2cc3ccccc3c[n+]2C)cc1 ?
HepG2 viability: -27%; TGFb SMAD3 inh: 10µM*

How did COc1ccc(C[C@H]2CN3C(=NC[C@@H]3Cc3ccc(O)cc3)N2C[C@H](C)NC(=O)c2ccc(C)c(Br)c2)cc1 do in these assays?
HepG2 viability: 18µM*; HT1080 IDH1KD tx: -14%; Giardia kill: -24; HT1080NT lethal: -15%; IL1B secr inh: inconclusive; TGFb SMAD3 inh: 22µM*

How did O=C(NCCNC1CCC(c2ccccc2)CC1)c1ccc(F)cc1 (stereo unspecified) do in these assays?
HepG2 viability: -43%; HT1080 IDH1KD tx: inconclusive; Giardia kill: 7; HT1080NT lethal: 21µM*; IL1B secr inh: -70*; TGFb SMAD3 inh: inconclusive

How did Cc1ccc(NC(=O)C2CCCN(C(=O)c3ccc(Cl)cc3)C2)cc1 (stereo unspecified) do in these assays?
HepG2 viability: -15%; HT1080 IDH1KD tx: -7%; Giardia kill: 8; HT1080NT lethal: -18%; IL1B secr inh: -19; TGFb SMAD3 inh: -23%

What do the screens show for `Cc1ccccc1Nc1nnc(-c2ccc(C)c(S(=O)(=O)N3CCOCC3)c2)c2ccccc12`?
HepG2 viability: 12%; TGFb SMAD3 inh: 6%

Results for O=C(COc1ccc(Br)cc1CNCCc1ccccc1)NCc1ccccc1 ?
HepG2 viability: 13µM*; HT1080 IDH1KD tx: inconclusive; Giardia kill: -4; HT1080NT lethal: 21µM*; IL1B secr inh: inconclusive; TGFb SMAD3 inh: inconclusive

How did COc1cccc(-c2coc3c(C)c4oc(=O)c(CCC(=O)O)c(C)c4cc23)c1 do in these assays?
HepG2 viability: -24%; HT1080 IDH1KD tx: inconclusive; Giardia kill: -11; HT1080NT lethal: inconclusive; IL1B secr inh: -60*; TGFb SMAD3 inh: inconclusive

What do the screens show for `COc1ccccc1NC(=O)NC1(C(=O)N2CCC(C)CC2)CCCCC1`?
HepG2 viability: -1%; HT1080 IDH1KD tx: 7%; Giardia kill: 1; HT1080NT lethal: 0%; IL1B secr inh: -2; TGFb SMAD3 inh: -8%

Results for O=C(N/N=C/c1ccc(-c2cccc(C(F)(F)F)c2)o1)c1ccccc1O ?
HepG2 viability: -16%; HT1080 IDH1KD tx: -3%; Giardia kill: -7; HT1080NT lethal: -1%; IL1B secr inh: 0; TGFb SMAD3 inh: -17%

How did CCOC(=O)c1cc2cc([N+](=O)[O-])ccc2oc1=O do in these assays?
HepG2 viability: 2%; HT1080 IDH1KD tx: -2%; Giardia kill: -21; HT1080NT lethal: 16%; IL1B secr inh: -6; TGFb SMAD3 inh: -2%

Results for CCn1c(C(O)c2ccc3c(c2)OCO3)nc2ccccc21 (stereo unspecified) ?
HepG2 viability: -33%; HT1080 IDH1KD tx: 2%; Giardia kill: -24; HT1080NT lethal: -9%; IL1B secr inh: 6; TGFb SMAD3 inh: 3%

What do the screens show for `Cc1cc(C)nc(/N=C(\N)Nc2ccc([N+](=O)[O-])cc2)n1`?
HepG2 viability: 12%; HT1080 IDH1KD tx: 15%; Giardia kill: -4; HT1080NT lethal: 4%; IL1B secr inh: -57*; TGFb SMAD3 inh: -11%

How did O=C(Nc1cccc(F)c1)Nc1cccc(Cl)c1 do in these assays?
HepG2 viability: -33%; HT1080 IDH1KD tx: inconclusive; Giardia kill: 10; HT1080NT lethal: inconclusive; IL1B secr inh: -88*; TGFb SMAD3 inh: inconclusive

Results for COC(=O)c1sc(N/N=C/c2ccc(C(C)C)cc2)nc1C ?
HepG2 viability: 4%; HT1080 IDH1KD tx: -8%; Giardia kill: -5; HT1080NT lethal: -7%; IL1B secr inh: -64*; TGFb SMAD3 inh: -12%

Results for O=S(=O)(NCCS(=O)(=O)N1CCN(c2ccccc2F)CC1)c1ccc(Cl)cc1 ?
HepG2 viability: 1%; TGFb SMAD3 inh: -4%

Results for COc1ccc(C2=C(c3ccccc3)OC(OC)c3cc(F)ccc32)cn1 (stereo unspecified) ?
HT1080 IDH1KD tx: -21%; HT1080NT lethal: -21%; IL1B secr inh: -6

How did CCOC(=O)c1c(NC(=S)N2CCN(C)CC2)sc(C)c1-c1ccccc1 do in these assays?
HepG2 viability: -21%; HT1080 IDH1KD tx: inconclusive; Giardia kill: -4; HT1080NT lethal: inconclusive; IL1B secr inh: inconclusive; TGFb SMAD3 inh: inconclusive

Results for COc1cccc(NC(=O)Nc2cc(Cl)ccc2C)c1 ?
HepG2 viability: -4%; HT1080 IDH1KD tx: -5%; Giardia kill: -1; HT1080NT lethal: -11%; IL1B secr inh: -76*; TGFb SMAD3 inh: -13%

Results for COc1ccc(C2c3c(n(C)c4ccccc34)C(=O)N2CC(=O)Nc2ccc(F)cc2)cc1 (stereo unspecified) ?
HepG2 viability: 1%; TGFb SMAD3 inh: 0%

How did COc1ccc(Cc2nnc(N/N=C/c3ccc(Br)cc3)[nH]c2=O)cc1OC do in these assays?
HepG2 viability: -8%; HT1080 IDH1KD tx: -1%; Giardia kill: 7; HT1080NT lethal: inconclusive; IL1B secr inh: -1; TGFb SMAD3 inh: 0%

How did O=C(COc1ccc(S(=O)(=O)NC2CCCCC2)cc1)NCC1CCCO1 (stereo unspecified) do in these assays?
HepG2 viability: -14%; HT1080 IDH1KD tx: 7%; Giardia kill: -3; HT1080NT lethal: -1%; IL1B secr inh: -7; TGFb SMAD3 inh: 1%

How did CCCCc1ccc(Nc2nc(CCC)cc(=O)[nH]2)cc1 do in these assays?
HepG2 viability: -33%; HT1080 IDH1KD tx: inconclusive; Giardia kill: -1; HT1080NT lethal: 21µM*; IL1B secr inh: -105*; TGFb SMAD3 inh: inconclusive

Results for Cc1oc2ccc(O)c(CN3CCCCCC3)c2c1C(=O)Nc1cccc(C(F)(F)F)c1 ?
HepG2 viability: 13µM*; TGFb SMAD3 inh: inconclusive
